High-throughput results deposited in PubChem BioAssay by Sanford-Burnham Center for Chemical Genomics.
ER stress surv: protection against thapsigargin ER stress killing – CSM14.1 cells, ATP luminescence, primary screen. CSM14.1 thapsigargin ER stress survival. relative survival (cellular ATP), % at 15 µg/mL (by protocol). 48,000 compounds, 0.33% hits;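 active = survival measured by cellular ATP above 50% at 15 µg/ml in the first screen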;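 note: cell death triggered by about 15 µM thapsigargin; ATP read 24 h after thapsigargin was added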
Each line names hits and unclear results; the compound was inactive in the other large screens. Shown is part of a subset that was picked to be rich in hits.

O=C1CCCC2=C1C(c1ccc(Br)cc1)Nc1ccc(C(=O)c3ccccc3)cc1N2 (stereo unspecified)	ER stress surv 66
O=C(O)/C=C/C(=O)Nc1ccc(OC(F)(F)Cl)cc1	ER stress surv 108
C(=N\n1cnnc1)/c1ccc(OCCOc2ccc(C3CCCCC3)cc2)cc1	none
O=C1CC(c2ccccc2)CC2=C1C(c1cccc(Br)c1)Nc1ccccc1N2 (stereo unspecified)	ER stress surv 88
CCOC(=O)c1c(N)sc2c1CCc1ccccc1-2	none
COc1ccc(CNc2ccc(C)c(C)c2)c(OC)c1C	none
COc1cc2c(cc1NCc1ccncc1)oc1ccccc12	ER stress surv 93
O=C(Nc1cccc(Br)c1)c1cccs1	none
CCNC(=S)Nc1ccc(C(=O)O)cc1	none
COc1cc(OC)c(C2NC(=O)NC(C)=C2C(=O)Nc2ccccc2C)cc1OC (stereo unspecified)	none
Cc1ccc(C2(c3ccc(C)cc3)CC2C(=O)Nc2ccncc2)cc1 (stereo unspecified)	none
COCC(=O)Nc1cc(Cl)ccc1C	none
NS(=O)(=O)c1cccc(NC(=O)c2cccs2)c1	none
Cc1ccc(NC(=O)CC(=O)NN)cc1	none
CCn1c2ccccc2c2cc(C3C(C(=O)OCC4CCCO4)=C(C)NC4=C3C(=O)CCC4)ccc21 (stereo unspecified)	ER stress surv 96
Cc1onc(-c2ccccc2)c1C(=O)NCCNc1c(Cl)cccc1[N+](=O)[O-]	none
CC1=C(C(=O)OCC2CCCO2)C(c2ccc(F)cc2)C2=C(CCCC2=O)N1 (stereo unspecified)	none
O=C(Nc1ccccc1C(=O)N1CCOCC1)c1ccccc1Cl	none
CCOC(=O)CP(=O)(c1ccccc1)c1ccccc1	none
CCCOC(=O)c1ccc(NC(=O)c2cccc3ccccc23)cc1	none
Cc1cccc(N2C(=O)NC(=O)/C(=C/c3ccc(-c4ccc(C(=O)O)cc4)o3)C2=O)c1	none
COc1ccc(C2/C(=C(/O)c3ccccc3)C(=O)C(=O)N2c2cccc(C(F)(F)F)c2)cc1OC (stereo unspecified)	none
COc1ccc(C2Nc3ccc(C(=O)c4ccccc4)cc3NC3=C2C(=O)CCC3)cc1 (stereo unspecified)	none
CCOC(=O)/C(=C\Nc1ccc(F)c(F)c1)[N+](=O)[O-]	none
CCOc1cc(C2C(C(=O)OCC3CCCO3)=C(C)NC3=C2C(=O)CCC3)cc([N+](=O)[O-])c1O (stereo unspecified)	none
O=[N+]([O-])c1ccc2c(c1)c1ccccc1n2Cc1ccccc1O	none
CCOc1ccc(NC(=O)/C=C\C(=O)O)cc1	none
COc1ccc(CNc2ccc3c(c2)ncn3C)cc1	none
O=C1CCCC2=C1C(c1cccnc1)Nc1ccc(C(=O)c3ccccc3)cc1N2 (stereo unspecified)	none
O=C(Nc1cccc(S(=O)(=O)c2cccc(NC(=O)c3cccs3)c2)c1)c1cccs1	ER stress surv 113
Cc1ccc(C2(c3ccc(C)cc3)CC2C(=O)Nc2cccnc2)cc1 (stereo unspecified)	ER stress surv 78
O=C(CSc1ncccc1C(=O)O)Nc1ccccc1	none
Cc1ccc(Cl)cc1NC(=O)CN(c1cccc([N+](=O)[O-])c1)S(=O)(=O)c1ccccc1	none
COc1ccc(Br)cc1C(=O)Nc1ccc2oc(-c3ccccc3F)nc2c1	none
Cc1ccc(NC(=O)CC2SC(=Nc3ccccc3)N(c3ccccc3)C2=O)cc1 (stereo unspecified)	none
COc1ccc(/C=N/c2ncn[nH]2)cc1OC	none
COc1cc2c(cc1NCc1ccc3c(c1)OCO3)oc1ccccc12	none
CCCOc1cccc(C(=O)Nc2c(C)ccc3nsnc23)c1	none
CSc1ccc(C2Nc3ccccc3NC3=C2C(=O)CC(c2ccc4c(c2)OCO4)C3)cc1 (stereo unspecified)	none
O=C(O)/C=C/C(=O)Nc1ccc(-c2ccc(NC(=O)/C=C/C(=O)O)cc2)cc1	none
Cc1cccc(C2C3(OC(c4ccc(Br)cc4)C24C(=O)c2ccccc2C4=O)C(=O)c2ccccc2C3=O)c1 (stereo unspecified)	none
COc1ccccc1N(CC(=O)N1CCCC1)S(=O)(=O)c1ccccc1	none
COc1cccc(CNc2ccc3c(c2)ncn3-c2ccccc2)c1OC	ER stress surv 89
Cc1ccc(P(=O)(CSC(=N)N)c2ccc(C)cc2)cc1	ER stress surv 58
CCOc1cccc(C2Nc3ccccc3NC3=C2C(=O)CC(c2ccc(OC)cc2)C3)c1 (stereo unspecified)	ER stress surv 106
Cc1cc(Cl)ccc1OCC(=O)Nc1ccc2ccccc2c1	none
COc1cc2c(cc1NCc1ccc([N+](=O)[O-])cc1)oc1ccccc12	none
CC(=O)CC(=O)Nc1cc(Cl)ccc1C	ER stress surv 65
O=C1NN(c2cccc(Cl)c2)C(=O)/C1=C\C=C\c1cccc([N+](=O)[O-])c1	none
COc1ccc(N=Cc2ccc(O)c(OC)c2)cc1	none
Cc1ccc(Cl)cc1NC(=O)CSC(N)=O	none
Cc1ccc2c(c1)NC(c1ccc(F)cc1)C1=C(CC(c3ccccc3)CC1=O)N2 (stereo unspecified)	none
O=C(NCC1CCCO1)/C(=C/c1ccc(-c2ccccc2Cl)o1)NC(=O)c1ccccc1 (stereo unspecified)	ER stress surv 87
Cc1cccc(N=Cc2ccc([N+](=O)[O-])s2)c1	none
C#CCOc1ccc(/C=C2\C(=O)NC(=O)N(c3ccc(Cl)cc3)C2=O)cc1OC	none
O=C(Nc1ccc(OC(F)(F)F)cc1)c1ccc(OCc2ccccc2)cc1	none
COc1ccc(C(=O)N/C(=C\c2ccc(Cl)cc2)C(=O)NCC2CCCO2)cc1 (stereo unspecified)	none
N#C/C(=C\c1ccc(-c2ccc(Cl)c(C(=O)O)c2)o1)C(=O)NCC1CCCO1 (stereo unspecified)	none
CCCC(=Nc1cccc([N+](=O)[O-])c1)C1=C(O)CC(C)(C)CC1=O	none
CCOc1ccc(NC(=O)c2cc(Br)ccc2Cl)cc1	none
O=C1C(=O)N(c2cccc([N+](=O)[O-])c2)C(c2ccccc2F)/C1=C(/O)c1ccccc1 (stereo unspecified)	none
CC(=O)NC1=NC(=O)/C(=C\c2ccccc2C)S1	none
CCOC(=O)C1=C(C)NC2=C(C(=O)c3ccccc32)C1c1cccs1 (stereo unspecified)	none
COc1ccc(C2CC(=O)C3=C(C2)Nc2ccccc2NC3c2cccc(Br)c2)cc1 (stereo unspecified)	none
O=C(CC1SC(=Nc2ccccc2)N(c2ccccc2)C1=O)Nc1ccc(F)cc1 (stereo unspecified)	none
COc1ccc(C2Nc3ccccc3NC3=C2C(=O)CC(c2ccccc2)C3)c(OC)c1 (stereo unspecified)	none
CCCCOC(=O)c1ccc(NC(=O)c2cccc(OCCC)c2)cc1	none
Cc1ccc(S(=O)(=O)N/N=C/c2cccc(OS(=O)(=O)c3ccc([N+](=O)[O-])cc3)c2)cc1	none
CCOC(=O)c1c(NC(=O)CC(c2ccccc2)c2ccccc2)sc(C(N)=O)c1C	none
O=C1CC(c2ccccc2)CC2=C1C(c1ccc(F)c(Br)c1)Nc1ccccc1N2 (stereo unspecified)	none
Cc1ccc2c(c1)NC(c1ccc3c(c1)OCO3)C1=C(CC(c3ccccc3)CC1=O)N2 (stereo unspecified)	ER stress surv 92
